# Test results as given in PubChem BioAssay (NCI).
# This is part of a sample that, as a whole, favours compounds with a hit. Of some 79,000 tested, about 15% had one in any assay. Unmarked numbers belong to inactive results. The source made the active and inactive calls. Cut-off read from the data, not from the text of the source: active = growth inhibition above about 70%; inactive = the rest.
# Experiments:
# [1] = NCI Yeast Anticancer Drug Screen. Data for the rad52 strain (AID 147);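 note: 0% = growth of vehicle-treated control cultures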; details: S. cerevisiae rad52 mutant growth inhibition, hits give high values
# Summary of the method: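 Here a repair-compromised yeast strain receives each compound; its growth is then quantified and normalised to vehicle-only controls.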
# [2] = NCI Yeast Anticancer Drug Screen. Data for the wt1 strain (AID 149);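 note: 0% = growth of vehicle-treated wt1 cultures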; details: S. cerevisiae wt1 strain (SPY 50644) growth inhibition, hits give high values
# Summary of the method: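 Using yeast strain wt1, compound-induced growth inhibition was determined against vehicle-treated cultures.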
# [3] = NCI Yeast Anticancer Drug Screen. Data for the rad50EPP+ strain (AID 151);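 note: 0% = growth of vehicle-treated control cultures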; details: S. cerevisiae rad50 mutant strain, hits give high values
# Summary of the method: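 Read-out is yeast growth inhibition relative to vehicle; cells used were the rad50EPP+ strain.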
# [4] = NCI Yeast Anticancer Drug Screen. Data for the mgt1 strain (AID 153); details: S. cerevisiae mgt1 mutant growth inhibition, hits give high values
# Summary of the method: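 Measured: inhibition of mgt1 yeast growth by compound, normalized to vehicle-treated cultures.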
# [5] = NCI Yeast Anticancer Drug Screen. Data for the mec2-1 strain (AID 157); details: S. cerevisiae mec2-1 strain, hits give high values
# Summary of the method: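 Using mec2-1 yeast: add compound, measure growth, express inhibition versus vehicle-treated cultures.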
# [6] = NCI Yeast Anticancer Drug Screen. Data for the rad14 strain (AID 159);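 note: 0% = growth of vehicle-treated control cultures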; details: S. cerevisiae rad14 strain growth inhibition, hits give high values
# Summary of the method: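 Screen for anticancer potential: a yeast strain altered in DNA damage repair is grown with compound, and reduced growth is quantified against vehicle controls.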
# [7] = NCI Yeast Anticancer Drug Screen. Data for the sgs1 mgt1 strain (AID 161);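 note: 0% = growth of cultures given vehicle only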; details: S. cerevisiae sgs1 mgt1 strain, hits give high values
# Summary of the method: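 Yeast cells carrying a defined DNA-repair defect were exposed to test compounds. Growth inhibition was measured relative to vehicle-treated controls.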
# [8] = NCI Yeast Anticancer Drug Screen. Data for the CLN2oe strain (AID 163);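 note: 0% = growth of vehicle-only control cultures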; details: S. cerevisiae CLN2oe strain, hits give high values
# Summary of the method: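 Whole-cell yeast growth assay. A strain engineered for altered cell-cycle control received compound, and inhibition relative to vehicle-treated cultures was recorded.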
# [9] = NCI Yeast Anticancer Drug Screen. Data for the cln2 rad14 strain (AID 165);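 note: 0% = growth equal to vehicle treated cultures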; details: S. cerevisiae cln2 rad14 strain, hits give high values
# Summary of the method: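 Yeast strain cln2 rad14, bearing defects in cell cycle control and DNA repair, serves as the test system; values reflect growth inhibition compared with vehicle.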
# [10] = NCI Yeast Anticancer Drug Screen. Data for the bub3 strain (AID 167); details: S. cerevisiae bub3 mutant strain, hits give high values
# Summary of the method: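 Screening used yeast with an engineered genetic alteration affecting cell cycle control. Compound-exposed cultures were compared with vehicle cultures, and reduced growth was taken as inhibition.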
# [11] = NCI Yeast Anticancer Drug Screen. Data for the wt2 strain (AID 169);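 note: 0% = growth of vehicle-treated yeast cultures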; details: S. cerevisiae wt2 strain growth inhibition, hits give high values
# Summary of the method: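 Treated yeast vs. vehicle-treated yeast: growth inhibition determined.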
# [12] = NCI Yeast Anticancer Drug Screen. Data for the mlh1 strain (AID 171);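 note: 0% = growth of vehicle-treated control cultures of the same strain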; details: S. cerevisiae mlh1 strain growth inhibition, hits give high values
# Summary of the method: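 A yeast strain with a defined genetic lesion serves as the test organism. Cultures receive compound or vehicle, and growth is measured.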
# [13] = NCI Yeast Anticancer Drug Screen. Data for the sgs1 strain (AID 173);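 note: 0% = growth of vehicle-only control cultures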; details: S. cerevisiae sgs1 mutant, hits give high values
# Summary of the method: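 A genetically defined yeast mutant is incubated with the test compound, and its growth is compared to that of the same strain given vehicle.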
# [14] = NCI Yeast Anticancer Drug Screen. Data for the mlh1 rad18 strain (AID 175); details: S. cerevisiae mlh1 rad18 strain growth inhibition, hits give high values
# Summary of the method: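 Steps: expose repair-defective yeast to compound; measure growth; express inhibition against vehicle-treated controls.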
# [15] = NCI Yeast Anticancer Drug Screen. Data for the rad18 strain (AID 177); details: S. cerevisiae rad18 mutant growth inhibition, hits give high values
# Summary of the method: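 Measured value is growth inhibition of a yeast strain bearing a DNA repair alteration, referenced to vehicle-treated cells.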
# [16] = at 5.0 µM (retest, dose inferred, filed as 0.5)
# [17] = at 50.0 µM (retest, dose inferred, filed as 5.0)
smiles,measurement,setting,value
Cc1ccc(S/C(=C\C(=O)O)c2ccccc2)cc1,growth inhibition,[1]; at 1.2 µM,2%
same,growth inhibition,[1]; at 3.7 µM,7%
same,growth inhibition,[1]; at 11.0 µM,12%
same,growth inhibition,[1]; at 33.0 µM,28%
same,growth inhibition,[1]; at 100.0 µM,46%
same,growth inhibition,[2]; at 1.2 µM,-6%
same,growth inhibition,[2]; at 3.7 µM,-7%
same,growth inhibition,[2]; at 11.0 µM,-8%
same,growth inhibition,[2]; at 33.0 µM,-2%
same,growth inhibition,[2]; at 100.0 µM,10%
same,growth inhibition,[3]; at 1.2 µM,-6%
same,growth inhibition,[3]; at 3.7 µM,2%
same,growth inhibition,[3]; at 11.0 µM,15%
same,growth inhibition,[3]; at 33.0 µM,25%
same,growth inhibition,[3]; at 100.0 µM,52%
same,growth inhibition,[4]; at 1.2 µM,-4%
same,growth inhibition,[4]; at 3.7 µM,-5%
same,growth inhibition,[4]; at 11.0 µM,-3%
same,growth inhibition,[4]; at 33.0 µM,4%
same,growth inhibition,[4]; at 100.0 µM,32%
same,growth inhibition,[5]; at 1.2 µM,-6%
same,growth inhibition,[5]; at 3.7 µM,-3%
same,growth inhibition,[5]; [16],-15%
same,growth inhibition,[5]; at 11.0 µM,-4%
same,growth inhibition,[5]; at 33.0 µM,8%
same,growth inhibition,[5]; [17],-1%
same,growth inhibition,[5]; at 50.0 µM,28.9%
same,growth inhibition,[5]; at 100.0 µM,25%
same,growth inhibition,[6]; at 1.2 µM,-1%
same,growth inhibition,[6]; at 3.7 µM,3%
same,growth inhibition,[6]; at 11.0 µM,7%
same,growth inhibition,[6]; at 33.0 µM,17%
same,growth inhibition,[6]; at 100.0 µM,34%
same,growth inhibition,[7]; [16],-12%
same,growth inhibition,[7]; [17],52%
same,growth inhibition,[7]; at 50.0 µM,64.8%
same,growth inhibition,[8]; at 1.2 µM,1%
same,growth inhibition,[8]; at 3.7 µM,-2%
same,growth inhibition,[8]; at 11.0 µM,5%
same,growth inhibition,[8]; at 33.0 µM,16%
same,growth inhibition,[8]; at 100.0 µM,35%
same,growth inhibition,[9]; [16],-6%
same,growth inhibition,[9]; [17],29%
same,growth inhibition,[9]; at 50.0 µM,47.5%
same,growth inhibition,[10]; at 1.2 µM,-4%
same,growth inhibition,[10]; at 3.7 µM,-4%
same,growth inhibition,[10]; [16],-2%
same,growth inhibition,[10]; at 11.0 µM,-4%
same,growth inhibition,[10]; at 33.0 µM,6%
same,growth inhibition,[10]; [17],66%
same,growth inhibition,[10]; at 50.0 µM,39.5%
same,growth inhibition,[10]; at 100.0 µM,19%
same,growth inhibition,[11]; at 1.2 µM,-10%
same,growth inhibition,[11]; at 3.7 µM,-11%
same,growth inhibition,[11]; at 11.0 µM,-7%
same,growth inhibition,[11]; at 33.0 µM,-3%
same,growth inhibition,[11]; at 100.0 µM,11%
same,growth inhibition,[12]; at 1.2 µM,-6%
same,growth inhibition,[12]; at 3.7 µM,0%
same,growth inhibition,[12]; at 11.0 µM,6%
same,growth inhibition,[12]; at 33.0 µM,20%
same,growth inhibition,[12]; at 100.0 µM,38%
same,growth inhibition,[13]; at 1.2 µM,4%
same,growth inhibition,[13]; at 3.7 µM,-4%
same,growth inhibition,[13]; at 11.0 µM,12%
same,growth inhibition,[13]; at 33.0 µM,25%
same,growth inhibition,[13]; at 100.0 µM,50%
same,growth inhibition,[14]; [16],-29%
same,growth inhibition,[14]; [17],72% (active)
same,growth inhibition,[14]; at 50.0 µM,38%
same,growth inhibition,[15]; at 1.2 µM,-4%
same,growth inhibition,[15]; at 3.7 µM,4%
same,growth inhibition,[15]; at 11.0 µM,7%
same,growth inhibition,[15]; at 33.0 µM,20%
same,growth inhibition,[15]; at 100.0 µM,50%
